Test results: PubChem BioAssay AID1159580 (chemical genetic matrix, 2015)
Out of some 5,500 compounds screened, about 2,000 (36%) were called active. Roughly 18% stayed inconclusive and do not appear here. No stated cut-off is given here; in the data, active means normalized growth mostly below about 0.91 (no sharp cut-off); inconclusive means no clear call, values can overlap the other calls; inactive means mostly above about 0.92. Some of the results follow.

Test: chemical genetic growth profiling, strain panel (AID 1159580);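 further: tested at 20 µM; growth read once vehicle control cultures reached saturation at 30 °C; 1 = growth at the plate median or of vehicle wells; lower values mean less growth of the strain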
Conditions: growth OD

Measured: normalized growth

OC(CCN1CCCCC1)(c1ccccc1)c1ccccc1
inactive: S. cerevisiae deletion strains, locus YJR075W, strain HOC1, hits give low values 1 | S. cerevisiae deletion strains, locus YKL009W, strain mrt4, hits give low values 1.03 | S. cerevisiae deletion strains, locus YKL068W, hits give low values 1.01 | S. cerevisiae deletion strains, locus YKL085W, strain MDH1 (second series), hits give low values 1.07 | S. cerevisiae deletion strains, locus YKL085W, strain MDH1, hits give low values 1.07 | S. cerevisiae deletion strains, locus YKL160W, strain elf1, hits give low values 1.03 | S. cerevisiae deletion strains, locus YKL190W, strain CNB1, hits give low values 1.01 | S. cerevisiae deletion strains, locus YKR001C, strain vps1, hits give low values 1.01 | S. cerevisiae deletion strains, locus YKR026C, strain gcn3, hits give low values 0.993 | S. cerevisiae deletion strains, locus YKR091W, strain srl3, hits give low values 0.993 | S. cerevisiae deletion strains, locus YLL001W, strain dnm1, hits give low values 1.01 | S. cerevisiae deletion strains, locus YLL026W, hits give low values 0.983 | S. cerevisiae deletion strains, locus YLL041C, strain sdh2, hits give low values 0.994 | S. cerevisiae deletion strains, locus YLR027C, strain aat2, hits give low values 1 | S. cerevisiae deletion strains, locus YLR039C, strain RIC1, hits give low values 1.08 | S. cerevisiae deletion strains, locus YLR058C, strain SHM2, hits give low values 1.01 | S. cerevisiae deletion strains, locus YLR102C, strain apc9, hits give low values 1.01 | S. cerevisiae deletion strains, locus YLR113W, strain HOG1, hits give low values 1.05 | S. cerevisiae deletion strains, locus YLR221C, strain rsa3, hits give low values 0.966 | S. cerevisiae deletion strains, locus YLR258W, strain gsy2, hits give low values 0.965 | S. cerevisiae deletion strains, locus YLR262C, strain YPT6 (second series), hits give low values 1.02 | S. cerevisiae deletion strains, locus YLR262C, strain YPT6, hits give low values 1.1 | S. cerevisiae deletion strains, locus YLR268W, strain sec22, hits give low values 1.02 | S. cerevisiae deletion strains, locus YLR320W, strain mms22, hits give low values 0.999 | S. cerevisiae deletion strains, locus YLR330W, strain CHS5, hits give low values 1.01 | S. cerevisiae deletion strains, locus YLR342W, strain FKS1 (second series), hits give low values 1.02 | S. cerevisiae deletion strains, locus YLR342W, strain FKS1, hits give low values 0.993 | S. cerevisiae deletion strains, locus YLR357W, strain rsc2, hits give low values 0.997 | S. cerevisiae deletion strains, locus YLR370C, strain arc18, hits give low values 0.974 | S. cerevisiae deletion strains, locus YLR371W, strain rom2, hits give low values 1.01 | S. cerevisiae deletion strains, locus YLR384C, strain iki3, hits give low values 0.983 | S. cerevisiae deletion strains, locus YLR418C, strain cdc73, hits give low values 1.01 | S. cerevisiae deletion strains, locus YML016C, strain PPZ1, hits give low values 1 | S. cerevisiae deletion strains, locus YML032C, strain rad52, hits give low values 1.01 | S. cerevisiae deletion strains, locus YML120C, strain ndi1, hits give low values 0.978 | S. cerevisiae deletion strains, locus YML124C, strain tub3, hits give low values 1 | S. cerevisiae deletion strains, locus YMR058W, strain fet3, hits give low values 0.996 | S. cerevisiae deletion strains, locus YMR078C, strain ctf18, hits give low values 1.01 | S. cerevisiae deletion strains, locus YMR125W, strain sto1, hits give low values 1.01 | S. cerevisiae deletion strains, locus YMR129W, hits give low values 0.99 | S. cerevisiae deletion strains, locus YMR205C, strain PFK2, hits give low values 1.01 | S. cerevisiae deletion strains, locus YMR223W, strain ubp8, hits give low values 1.01 | S. cerevisiae deletion strains, locus YMR231W, strain pep5, hits give low values 0.995 | S. cerevisiae deletion strains, locus YMR307W, strain GAS1, hits give low values 1.08 | S. cerevisiae deletion strains, locus YNL067W, strain RPL9B, hits give low values 1.02 | S. cerevisiae deletion strains, locus YNL071W, strain lat1, hits give low values 0.993 | S. cerevisiae deletion strains, locus YNL153C, strain GIM3, hits give low values 0.998 | S. cerevisiae deletion strains, locus YNL183C, strain NPR1, hits give low values 0.971 | S. cerevisiae deletion strains, locus YNL209W, strain ssb2, hits give low values 0.987 | S. cerevisiae deletion strains, locus YNL233W, strain BNI4, hits give low values 1.01 | S. cerevisiae deletion strains, locus YNL248C, strain rpa49, hits give low values 1.06 | S. cerevisiae deletion strains, locus YNL250W, strain rad50, hits give low values 1 | S. cerevisiae deletion strains, locus YNL271C, strain bni1, hits give low values 1.02 | S. cerevisiae deletion strains, locus YNL298W, strain CLA4, hits give low values 1.02 | S. cerevisiae deletion strains, locus YNL307C, strain MCK1, hits give low values 1.02 | S. cerevisiae deletion strains, locus YNL322C, strain KRE1 (second series), hits give low values 0.987 | S. cerevisiae deletion strains, locus YNL322C, strain KRE1, hits give low values 1.01 | S. cerevisiae deletion strains, locus YNR049C, strain mso1, hits give low values 0.997 | S. cerevisiae deletion strains, locus YNR052C, strain pop2, hits give low values 1.02 | S. cerevisiae deletion strains, locus YOL006C, strain TOP1, hits give low values 0.958 | S. cerevisiae deletion strains, locus YOL012C, strain htz1 0.814 | S. cerevisiae deletion strains, locus YOL147C, strain pex11, hits give low values 1 | S. cerevisiae deletion strains, locus YOR001W, strain rrp6, hits give low values 0.992 | S. cerevisiae deletion strains, locus YOR061W, strain CKA2, hits give low values 1 | S. cerevisiae deletion strains, locus YOR069W, strain VPS5, hits give low values 1 | S. cerevisiae deletion strains, locus YOR070C, strain gyp1, hits give low values 0.989 | S. cerevisiae deletion strains, locus YOR080W, strain dia2, hits give low values 0.984 | S. cerevisiae deletion strains, locus YOR083W, strain WHI5, hits give low values 1.03 | S. cerevisiae deletion strains, locus YOR106W, strain vam3, hits give low values 1.01 | S. cerevisiae deletion strains, locus YOR136W, strain idh2, hits give low values 1.01 | S. cerevisiae deletion strains, locus YOR144C, strain elg1, hits give low values 1 | S. cerevisiae deletion strains, locus YOR184W, strain ser1, hits give low values 1.02 | S. cerevisiae deletion strains, locus YOR231W, strain MKK1, hits give low values 1.07 | S. cerevisiae deletion strains, locus YOR265W, strain rbl2, hits give low values 0.989 | S. cerevisiae deletion strains, locus YOR270C, strain vph1, hits give low values 0.955 | S. cerevisiae deletion strains, locus YOR290C, strain snf2, hits give low values 1 | S. cerevisiae deletion strains, locus YOR316C, strain cot1, hits give low values 1.02 | S. cerevisiae deletion strains, locus YPL051W, strain arl3, hits give low values 1.06 | S. cerevisiae deletion strains, locus YPL055C, strain LGE1, hits give low values 1.02 | S. cerevisiae deletion strains, locus YPL078C, strain atp4, hits give low values 1.03 | S. cerevisiae deletion strains, locus YPL106C, strain sse1, hits give low values 0.966 | S. cerevisiae deletion strains, locus YPL240C, strain hsp82, hits give low values 0.984 | S. cerevisiae deletion strains, locus YPL241C, strain CIN2, hits give low values 1 | S. cerevisiae deletion strains, locus YPL256C, strain CLN2, hits give low values 1.04 | S. cerevisiae deletion strains, locus YPR119W, strain clb2, hits give low values 1.01 | S. cerevisiae deletion strains, locus YPR141C, strain kar3, hits give low values 1.01 | S. cerevisiae deletion strains, locus YPR163C, strain tif3, hits give low values 1.02 | S. cerevisiae deletion strains, locus YPR167C, strain met16, hits give low values 1.02 | S. cerevisiae deletion strains, strain wtn01, hits give low values 1.01 | S. cerevisiae strains, strain wild type, hits give low values 1.01
